# Results filed as inconclusive are left out. Active and inactive are the calls of the source. Calls come from the whole dose curve; as a rule, active = well fitted cell-killing curve with a large enough effect; inconclusive = small, poorly fitted or top-dose-only effect; inactive = flat fitted curve, though single readings scatter.
# Assay: qHTS of pediatric cancer cell lines to identify multiple opportunities for drug repurposing: Primary screen for RD cells (AID 1347104); note: nearly all actives have a fitted effect of over 55% in size
# Details: RD rhabdomyosarcoma viability, CellTiter-Glo luminescence, 48 h; series mostly up to 46 µM; activity change, negative = cytotoxic: at the top concentration
# Text: Drug repurposing or repositioning has been offered as a strategy for drug development in oncology programs. This approach has special potential for childhood cancers and other rare or orphan diseases, where the expected return on new drug development has been a disincentive to pharmaceuticals. […] In this project we exploit the poly-pharmacology of drugs to discover new indications via phenotypic screening of a panel of 19 well-characterized cell lines derived from solid tumors seen in children and adolescents. The goal is to identify approved drugs with previously unrecognized anticancer properties that has the potential to reveal new mechanisms and biological processes involved in carcinogenesis or drug resistance. We employed a titration-based paradigm (quantitative high-throughput screening or qHTS), where all compounds were tested at multiple concentrations for their effect on cell viability. Concentration-response curves (CRCs) were derived directly from the primary screen, and both potency and efficacy values were used to identify compounds with robust bioactivity profiles. We screened the NIH Chemical Genomics Center (NCGC) Pharmaceutical Collection (NPC) and Mechanism Interrogation Plate (MIPE) small molecule collections of approved and investigational compounds against these cell lines; and measured metabolically active cells after 48 hours of compound treatment as a proxy for cell viability. […] Assay Submitter: Nathalia J. Martinez, National Center for Advancing Translational Sciences, National Institutes of Health, Rockville, MD, USA; email: natalia.martinez@nih.gov Shen, M et al. Quantitative high-throughput phenotypic screening of pediatric cancer cell lines identifies multiple opportunities for drug repurposing. Oncotarget 2017 Dec 19;9(4):4758-4772. PMID 29435139.
# The cells were obtained from University of North Carolina (UNC), Pediatric Preclinical Testing Program (PPT), and Coriell Institute (CI). qHTS cell viability assay: Cells were assayed in growth media at a density of 500-1,000 cells/well. Five microliters of cells were dispensed into 1,536-well, white, solid-bottom, TC-treated plates (Greiner Bio One) using a multidrop dispenser and incubated at 37 degrees C, 5% CO2, under a humidified atmosphere for 5 hours. Twenty-three nanoliters of compounds and controls (neutral control DMSO or positive control bortezomib at final concentration of 2.3 µM) were subsequently transferred by Kalypsys pintool. For primary screens, the MIPE collection was tested at 11-point dilutions (final concentrations range from 0.78 nM to 46 µM) and the NPC collection at 8-point dilutions (final concentrations range from 0.59 nM to 46 µM). Compounds tested in follow-up screens were assayed at 11-point dilutions. Cells were incubated for 48 hours, followed by addition of 3 µL of CellTiter-Glo (Promega). After a 15 min incubation at room temperature, samples were analyzed for luminescence intensity using a ViewLux High-throughput CCD imager equipped with clear filters.
# Potency is the fitted concentration of half-maximal effect.
SMILES,"activity change, negative = cytotoxic",Potency
CCCCC(CC)COC(=O)c1ccccc1O (stereo not given),6.59% (inactive),
CC(COc1ccccc1)NC(C)C(O)c1ccc(O)cc1 (stereo not given),10.5% (inactive),
CCCn1cnc2c1c(=O)n(CCCCC(C)=O)c(=O)n2C,13.9% (inactive),
CCN(CC)C(=O)Nc1ccc(OCC(O)CNC(C)(C)C)c(C(C)=O)c1 (stereo not given),1.65% (inactive),
C[C@@H]1CCN(C(=O)[C@H](CCCN=C(N)N)NS(=O)(=O)c2cccc3c2NC[C@H](C)C3)[C@@H](C(=O)O)C1,14.3% (inactive),
CC[C@H]1CN2CCc3cc(OC)c(OC)cc3[C@@H]2C[C@@H]1C[C@H]1NCCc2cc(OC)c(OC)cc21,,335 nM (active)
C[C@@H]1C[C@H]2[C@@H]3C[C@H](F)C4=CC(=O)C=C[C@]4(C)[C@@]3(F)[C@@H](O)C[C@]2(C)[C@@]1(O)C(=O)CO,7.01% (inactive),
NS(=O)(=O)c1cc2c(cc1C(F)(F)F)NC(Cc1ccccc1)NS2(=O)=O (stereo not given),9.65% (inactive),
O=C(O)c1ccccn1,7.99% (inactive),
CC(C)c1c(C(=O)Nc2ccccc2)c(-c2ccccc2)c(-c2ccc(F)cc2)n1CC[C@@H](O)C[C@@H](O)CC(=O)O,-21.3% (inactive),
NCC(=O)CCC(=O)O,5.58% (inactive),
CC(=O)Oc1c(C)c(C)c2c(c1C)CC[C@@](C)(CCC[C@H](C)CCC[C@H](C)CCCC(C)C)O2,6.86% (inactive),
CC(C)(C)C(=O)NCCCC(=O)O,10.3% (inactive),
CCC(=O)c1ccc(O)cc1,7.36% (inactive),
CCCOC(=O)c1ccccc1,13.7% (inactive),
COc1cc2[nH]c(=O)[nH]c(=O)c2cc1OC,13.8% (inactive),
CN(N=O)C(=O)N[C@@H]1[C@@H](O)[C@H](O)[C@@H](CO)O[C@@H]1O,4.67% (inactive),
Nc1ccc(S(=O)(=O)NC(=O)c2ccccc2)cc1,0.72% (inactive),
CN1[C@@H]2CC[C@H]1CC(OC(=O)C(O)c1ccccc1)C2 (stereo not given in full),5.72% (inactive),
CCCCCCCCCCCCCCCC(=O)NCCO,6.55% (inactive),

SMILES,"activity change, negative = cytotoxic",Potency
CC(C(O)c1ccc(O)cc1)N1CCC(Cc2ccccc2)CC1 (stereo not given),-24.2% (inactive),
CC1=C(C/C=C(\C)CCC[C@H](C)CCC[C@H](C)CCCC(C)C)C(=O)c2ccccc2C1=O,6.67% (inactive),
CC1(C)Oc2ccc(C#N)cc2[C@@H](N2CCCC2=O)[C@@H]1O,10.4% (inactive),
CCN(CC)CCNC(C(=O)OCCC(C)C)c1ccccc1 (stereo not given),0.779% (inactive),
O=C(O)CN1C(=O)c2cccc3cccc(c23)C1=O,12% (inactive),
Cc1cc2c(cc1S(N)(=O)=O)S(=O)(=O)CCC2,7.34% (inactive),
CCCCOc1cc(C(=O)OCCN(CC)CC)ccc1N,-1.05% (inactive),
O=C1NS(=O)(=O)c2ccccc21,13.6% (inactive),
O=C1O[C@H]([C@@H](O)CO)C(O)=C1O,16.4% (inactive),
COc1cc(C(=O)N2CCOCC2)cc(OC)c1OC,2.96% (inactive),
Nc1cc(=O)[nH]c(N)n1,7.46% (inactive),
Cn1cc[nH]c1=S,14.5% (inactive),
Cc1cccc(C)c1NC(=O)CN(CC(=O)O)CC(=O)O,20.1% (inactive),
CCC(=O)Nc1ccc(O)cc1,7.64% (inactive),
CC(=O)OCC(=O)[C@@]1(O)CC[C@H]2[C@@H]3CCC4=CC(=O)CC[C@]4(C)[C@H]3C(=O)C[C@@]21C,-14.8% (inactive),
Nc1ccc(S(=O)(=O)Nc2ccccc2)cc1,2.97% (inactive),
O=C(O)Cc1sc(-c2ccccc2)nc1-c1ccc(Cl)cc1,3.28% (inactive),
CC(=O)NC(Cc1ccccc1)C(=O)O (stereo not given),-7.34% (inactive),
Oc1cn2c(n1)Nc1ccc(Cl)c(Cl)c1C2,10.4% [at 16.1 µM] (inactive),
O=C(O)c1ccccc1-c1ccc(C(F)(F)F)cc1,18.6% (inactive),

# Source: PubChem BioAssay (NCATS)
